Assay [1] concerns the target Glutathione peroxidase 1 (Homo sapiens) (UniProt P07203). In words: Primary qHTS Assay for Inhibitors of Recombinant Selenoprotein Glutathione Peroxidase 1 (GPX1) (AID 1845191). Further: nearly all actives have a fitted effect of over 65% in size. In a few lines:
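Recombinant GPX1 (10 nM final) was preincubated with compound for 30 min at room temperature, then reacted with 1 mM GSH, 0.5 mM CHP, 0.5 mM NADPH and 100 nM glutathione reductase; NADPH fluorescence (340/450 nm) was read at 0 and 15 min.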
On the technique in general: Quantitative high-throughput screening tests each substance at several concentrations.

In assay [2] the target is Phospholipid hydroperoxide glutathione peroxidase GPX4 (Homo sapiens) (UniProt P36969). In words: Primary qHTS Assay for Inhibitors of Recombinant Selenoprotein Glutathione Peroxidase 4 (GPX4) (AID 1845192). Further: nearly all actives have a fitted effect of over 65% in size. Further: potency means the concentration at half of the fitted maximal effect. On activity change, negative = inhibition: series mostly up to about 50 µM; on the % scale 0 is the no-effect control and ±100 the full control effect. In a few lines:
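GR-coupled readout: 100 nM GR, 1 mM GSH, 0.5 mM NADPH; NADPH fluorescence (ex 340/em 450 nm) read at t=0 and after 15 min RT. GPX4 200 nM, preincubated 30 min with compound; substrate 0.5 mM CHP.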

A short description of assay [3]: Quantitative High-Throughput drug screen in 47 multiple myeloma cell lines against the NCATS MIPE library collection: FR4_PLB cell viability assay (AID 1918924; further: nearly all actives have a fitted effect of over 35% in size; further: potency means the concentration at half of the fitted maximal effect). In a few lines: (§1)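 Viability readout: CellTiter-Glo luminescence following 5 min room-temperature incubation with reagent. Prior exposure: 48 h, 37C, humidified 5% CO2, 500 cells per well.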
The nature of assay [4]: Quantitative High-Throughput drug screen in 47 multiple myeloma cell lines against the NCATS MIPE library collection: Delta47_JCRB cell viability assay (AID 1918925; further: nearly all actives have a fitted effect of over 45% in size; further: potency means the concentration at half of the fitted maximal effect). The gist of the method:
(§2)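 CellTiter-Glo ATP luminescence gave viability after 48 h compound treatment at 37C of 500 multiple myeloma cells per well. Normalisation used DMSO-only wells as 100% and media-only wells as 0% viability; primary qHTS of approved and investigational drugs.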

The nature of assay [5]: Quantitative High-Throughput drug screen in 47 multiple myeloma cell lines against the NCATS MIPE library collection: EJM_DSMZ cell viability assay (AID 1918926; further: nearly all actives have a fitted effect of over 30% in size; further: potency means the concentration at half of the fitted maximal effect). In a few lines: as §2
The nature of assay [6]: Quantitative High-Throughput drug screen in 47 multiple myeloma cell lines against the NCATS MIPE library collection: AMO1_DSMZ cell viability assay (AID 1918927; further: nearly all actives have a fitted effect of over 30% in size; further: potency means the concentration at half of the fitted maximal effect). The gist of the method: as §2
Assay [7] can be described thus: Quantitative High-Throughput drug screen in 47 multiple myeloma cell lines against the NCATS MIPE library collection: ARP1_JJKsccF8 cell viability assay (AID 1918928; further: nearly all actives have a fitted effect of over 40% in size; further: potency means the concentration at half of the fitted maximal effect). In a few lines: (§3)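 Here, 48 h treatment with MIPE 4.0 agents at 37 °C preceded an ATP luminescence read. Plating density was 500 cells per well.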
Assay [8] can be described thus: Quantitative High-Throughput drug screen in 47 multiple myeloma cell lines against the NCATS MIPE library collection: Karpas620_DSMZ cell viability assay (AID 1918959). Further: nearly all actives have a fitted effect of over 30% in size. Further: potency means the concentration at half of the fitted maximal effect. The gist of the method:
as §1

The nature of assay [9]: Quantitative High-Throughput drug screen in 47 multiple myeloma cell lines against the NCATS MIPE library collection: KMM1_JCRB cell viability assay (AID 1918960). Further: nearly all actives have a fitted effect of over 30% in size. Further: potency means the concentration at half of the fitted maximal effect. In a few lines:
as §3

Assay [10] is described as follows: Quantitative High-Throughput drug screen in 47 multiple myeloma cell lines against the NCATS MIPE library collection: ARD_JJKsccE7 cell viability assay (AID 1918929; further: potency means the concentration at half of the fitted maximal effect). The gist of the method: as §2

Results filed as inconclusive are left out. Unmarked numbers belong to inactive results. Activity calls are given as the source filed them. The call rests on the fitted dose curve; in most records, active means well fitted curve in the direction sought with a large enough effect; inconclusive means small, poorly fitted or top-dose-only effect, or another doubt; inactive means no such curve, though single readings can be large; an effect the other way counts as inactive or inconclusive. Starred links: 1 amine or outer side, 2 acyl side, 3 side chain; linkers in the order of their positions; H or OH if unused. Positions of bridges follow the written chain, without caps; N, C: chain ends. Non-standard residues stand in square brackets, D forms with d. Residues, ends and D or L forms follow the SMILES beside them. Chains are numbered I, II in the order given. Actinocin(9to1) = Cc1c2oc3c(C)ccc(C(=O)[*:1])c3nc-2c(C(=O)[*:2])c(N)c1=O; NMeV = CN[CH](C(=O)O)C(C)C; Sar = CNCC(=O)O

Phospholipid hydroperoxide glutathione peroxidase GPX4 (Homo sapiens), sequence (P36969 whole entry, looked up): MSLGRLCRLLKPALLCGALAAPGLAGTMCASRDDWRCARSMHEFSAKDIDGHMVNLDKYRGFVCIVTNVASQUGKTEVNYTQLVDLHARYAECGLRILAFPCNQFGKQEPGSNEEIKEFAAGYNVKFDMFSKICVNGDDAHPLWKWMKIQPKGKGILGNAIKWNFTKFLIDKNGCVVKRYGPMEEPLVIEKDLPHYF
Glutathione peroxidase 1 (Homo sapiens), sequence (P07203 whole entry, looked up): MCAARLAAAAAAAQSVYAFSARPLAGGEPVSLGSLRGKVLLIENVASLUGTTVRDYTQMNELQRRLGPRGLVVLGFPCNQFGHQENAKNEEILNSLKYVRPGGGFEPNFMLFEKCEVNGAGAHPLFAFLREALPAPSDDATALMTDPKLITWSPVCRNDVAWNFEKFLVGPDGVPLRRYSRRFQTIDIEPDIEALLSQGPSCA

Consider `Cc1c2oc3c(C)ccc(C(=O)NC4C(=O)NC(C(C)C)C(=O)N5CCCC5C(=O)N(C)CC(=O)N(C)C(C(C)C)C(=O)OC4C)c3nc-2c(C(=O)NC2C(=O)NC(C(C)C)C(=O)N3CCCC3C(=O)N(C)CC(=O)N(C)C(C(C)C)C(=O)OC2C)c(N)c1=O` (stereo not drawn) (I: TVP[Sar][NMeV] / II: TVP[Sar][NMeV]; ester I:1-I:C, II:1-II:C; linker I:N-II:N via Actinocin(9to1); configuration not given here), for which the Potency entry in assay [1], in [2], in [3], in assay [4], in [5] and in assay [6] was “inactive” in each case. Moreover, the Potency result in assay [7], in assay [8] and in assay [9] was “inactive” each time.
Consider `O=C(O)CCCCC(CCSCc1ccccc1)SCc1ccccc1` (stereo not drawn), for which the Potency result in assay [1], in assay [3], in assay [4], in [5] and in assay [7] was “inactive” in each case. Besides, the values for the Potency in assay [2], in [10] and in [9] were 20.2 µM (active), 18.7 µM (active) and 13.2 µM (active), respectively.
`COC[C@H](NC(=O)c1cnc(C)s1)C(=O)N[C@@H](COC)C(=O)N[C@@H](Cc1ccccc1)C(=O)[C@@]1(C)CO1`: the Potency result in assay [1] and in [2] was “inactive” throughout. The Potency in assay [3] is 0.0469 µM (active); in [4], 0.0372 µM (active); in [5], 0.166 µM (active); in assay [6], 0.0264 µM (active); in [10], 0.0526 µM (active); in assay [8], 0.0469 µM (active). Further, the Potency in [9] is 0.0332 µM (active).
On to `CN(CC(=O)N(Cc1ccc(C2CCCCC2)cc1)c1ccc(C(=O)O)c(O)c1)S(=O)(=O)c1c(F)c(F)c(F)c(F)c1F`, for which the Potency result in assay [1] was “inactive”. The Potency was 11.4 µM (active) in assay [2]; 20.9 µM (active) in [3]; 5.9 µM (active) in assay [4]; 18.7 µM (active) in assay [5]; 5.26 µM (active) in [6]; 23.5 µM (active) in assay [7]. The Potency in assay [10] was 11.8 µM (active); in assay [8], 2.96 µM (active); in assay [9], 10.5 µM (active).
As to `Cc1cc(Nc2ncc3c(n2)N(C)C(=O)N(c2cc(NC(=O)c4cccc(C(F)(F)F)c4)ccc2C)C3)n(C)n1`, the Potency entry in assay [1] and in assay [2] was “inactive” each time. For the same compound, the Potency is 0.418 µM (active) in assay [3]; 0.209 µM (active) in assay [4]; 0.662 µM (active) in assay [5]; 0.833 µM (active) in assay [6]; 0.743 µM (active) in [7]; 0.935 µM (active) in assay [10]. In addition, the Potency in assay [8] is 1.48 µM (active); in assay [9], 1.18 µM (active).
Consider `O=[N+]([O-])c1cn2c(n1)OC[C@@H](OCc1ccc(OC(F)(F)F)cc1)C2`, for which the Potency result in assay [1], in [2], in assay [3], in assay [4], in [5] and in assay [7] was “inactive” in each case. For the same compound, the Potency entry in assay [10], in assay [8] and in [9] was “inactive” each time.
With `CCc1c(O)cc(O)c(C(=O)c2ccc(OCCN3CCOCC3)c(OC)c2)c1CC(=O)N(CCOC)CCOC`, the Potency result in assay [1], in [2] and in assay [6] was “inactive” in each case. The Potency in [3] is 1.18 µM (active); in assay [4] it was 1.66 µM (active); in assay [7] it was 1.48 µM (active).
Regarding `CCOC(=O)C=C[C@H](C[C@@H]1CCNC1=O)NC(=O)[C@@H](CC(=O)[C@@H](NC(=O)c1cc(C)on1)C(C)C)Cc1ccc(F)cc1`, the Potency entry in [1], in assay [2], in assay [3], in assay [4], in assay [5] and in assay [10] was “inactive” throughout. The Potency entry in assay [8] and in assay [9] was “inactive” in each case.
Consider `Cn1cc(-c2cnn3c(N)c(Br)c([C@H]4CCCNC4)nc23)cn1`, for which the Potency entry in assay [1] and in assay [2] was “inactive” throughout. In addition, the Potency in assay [3] was 0.132 µM (active); in assay [4], 0.743 µM (active); in [5], 0.372 µM (active); in assay [6], 1.48 µM (active); in assay [7] it was 3.32 µM (active); in [10] it was 1.05 µM (active). In addition, the Potency in [9] is 0.372 µM (active).
As to `Cc1cnc(Nc2ccc(N3CCN(C)CC3)cc2)nc1Nc1cccc(S(=O)(=O)NC(C)(C)C)c1`, the Potency entry in [1] and in [2] was “inactive” each time. The Potency was 16.6 µM (active) in assay [3]; 1.48 µM (active) in [4]; 3.32 µM (active) in assay [5]; 1.18 µM (active) in assay [6]; 3.72 µM (active) in [7]; 0.59 µM (active) in assay [10]. For the same compound, the figures for the Potency in assay [8] and in assay [9] were 3.72 µM (active) and 1.66 µM (active), respectively.
As to `CCOC(=O)C1=C(C)NC(=S)NC1c1cccc(O)c1` (stereo not drawn), the Potency result in assay [1] and in assay [2] was “inactive” in each case. The Potency was 0.0187 µM (active) in assay [3]; 0.0166 µM (active) in [4]; 0.0469 µM (active) in assay [5]; 0.662 µM (active) in [6]; 0.105 µM (active) in [7]; 0.833 µM (active) in assay [10]. The Potency in [9] was 0.469 µM (active).
Take `CN(C)CCN1C(=O)c2cccc3cc(N)cc(c23)C1=O`: the Potency result in assay [1] and in [2] was “inactive” in each case. The Potency in [3] is 23.5 µM (active); in assay [4], 11.8 µM (active); in [5], 23.5 µM (active); in [6], 4.18 µM (active); in assay [7] it was 20.9 µM (active); in [8], 26.4 µM (active). Moreover, the Potency in assay [9] is 18.7 µM (active).
For `C[C@H](NCc1ccc(OCc2cccc(F)c2)cc1)C(N)=O`, the Potency entry in assay [1] and in assay [2] was “inactive” in each case. For the same compound, the Potency in assay [3] was 16.6 µM (active); in assay [4], 2.09 µM (active); in [5], 9.35 µM (active); in [6] it was 9.35 µM (active); in assay [7] it was 7.43 µM (active); in [10], 5.26 µM (active). Moreover, the Potency in assay [8] is 3.72 µM (active); in assay [9] it was 6.62 µM (active).
`CC(C)(C)c1nc2c3cc[nH]c(=O)c3c3cc(F)ccc3c2[nH]1`: the Potency entry in assay [1], in assay [2] and in assay [8] was “inactive” each time. For the same compound, the Potency in assay [3] is 0.833 µM (active); in assay [4] it was 3.32 µM (active); in [5] it was 2.96 µM (active).
`Cn1cc(C2=C(c3c4n(c5ccccc35)CCC(CN)C4)C(=O)NC2=O)c2ccccc21` (stereo not drawn): the outcome in [1] was “inactive [at 9.52 µM]”. The activity change, negative = inhibition in assay [2] is -6.23% [at 9.73 µM]. Besides, the Potency was 18.7 µM (active) in assay [3]; 5.26 µM (active) in [4]; 9.35 µM (active) in assay [5]; 10.5 µM (active) in [6]; 18.7 µM (active) in assay [7]; 7.43 µM (active) in assay [10]. The Potency in assay [8] was 9.35 µM (active); in assay [9], 13.2 µM (active).
`O=C1NC(O)CCN1[C@@H]1O[C@H](CO)[C@H](O)[C@H]1O` (stereo partly drawn): the Potency entry in assay [1], in assay [2], in assay [3], in assay [4], in assay [5] and in [10] was “inactive” each time. The Potency entry in assay [8] and in assay [9] was “inactive” each time.
With `Oc1ccc(-c2ccc(-c3cc(Nc4cccc(CNC5CC5)c4)n[nH]3)cc2)c(O)c1`, the Potency entry in assay [1] and in assay [2] was “inactive” in each case. In addition, the Potency in assay [3] is 0.935 µM (active); in [4], 0.469 µM (active); in assay [5], 0.935 µM (active); in [6], 1.32 µM (active); in assay [8] it was 1.18 µM (active); in assay [9], 0.743 µM (active).

The values above are taken from PubChem BioAssay (NCATS).
